Drawing on PubChem BioAssay (NCI), this text covers growth inhibition for 40 molecules.

Compounds without any hit were thinned out: in the full panel of roughly 79,000, 15% have a hit. Values without a mark were called inactive. Calls of active or inactive are those of the source. No stated cut-off is given here; in the data, active means growth inhibition above about 70%; inactive means the rest.

One assay is described as follows: NCI Yeast Anticancer Drug Screen. Data for the rad50 strain (AID 155).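 Further: 0% = growth of vehicle-only cultures of the same strain.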 The conditions noted are these: S. cerevisiae rad50 strain growth inhibition; at 50.0 µM; active compounds read high. The essentials: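 Relative growth inhibition (compound vs vehicle) was measured in yeast with a defined repair-gene alteration.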
Turning to `CC(C)C1OCC(CO)([N+](=O)[O-])CO1` (stereo not given), the growth inhibition is -45%.
`CSc1nc(C)c2c(n1)N(c1ccc(Cl)cc1)CC2`: the growth inhibition was 1.7%.
Regarding `CCc1cccc(CC)c1NC(=O)/C=C/C(=O)O`, the growth inhibition is -12.6%.
For `CCn1c(S)c(N=NC(=S)c2ccc3ccccc3n2)c2ccccc21`, the growth inhibition was 46%.
For `O=C(O)CNC(=O)NC(Cc1ccccc1)C(=O)O` (stereo not given), the growth inhibition was 9.1%.
Still for that read-out and setting: then `OC/C(I)=C(I)\C(I)=C(\I)CO`, with 99.2% (active).
The same measure, in the same setting: next, `CC(=O)C(N)=NCc1ccccc1`: 10.2%; `Cc1cc2ccccc2nc1-c1ccncc1`: 3.45%.
The same measure, in the same setting: then `CC(C)(C)C1=NC(S)NC(CCC(=O)Nc2ccccc2[N+](=O)[O-])=C1` (stereo not given), with 0.4%; and `COc1ccc2cc(C(=O)c3ccccc3)c(=O)oc2c1`, with -0.1%.
As to `CCCCCCC1=CCCC1=O`, the growth inhibition was -3.5%.
Same read-out and setting: then `N#Cc1cccc(O)c1`, with -3.45%.
Same read-out and setting: next, `O=C(c1nc2ccccc2[nH]c1=O)C(O)c1ccccc1` (stereo not given): 6.9%; `O=c1[nH]c2cc([N+](=O)[O-])ccc2nc1/C(=N/Nc1ccccc1)C(O)c1ccco1` (stereo not given): 7.9%; `CSc1ccc(OC(=O)Nc2ccc(Cl)c(Cl)c2)cc1C`: 95.3% (active).
The same measure, in the same setting: then `Cc1cc(O)c(C(C)C)cc1NC(=S)Nc1ccc(S(=O)(=O)c2ccc(NC(=S)Nc3cc(C(C)C)c(O)cc3C)cc2)cc1`, with 7.55%.
On to `CC1=C/C(=N\O)C(C(O)(C(F)(F)F)C(F)(F)F)C(C)(C)C1` (stereo not given), for which the growth inhibition was -37.7%.
On the same count and under the same terms, next, `COc1cc2c(cc1OC)C(O)C(O)(CO)C(C(=O)O)C2c1cc(OC)c(OC)c(OC)c1` (stereo not given): 24.4%.
`O=C1SCC(O)=C1/C=N/Nc1nc2ccccc2o1`: the growth inhibition is -11.9%.
On the same count and under the same terms, then `CC(=O)OCC1OC(n2nc(C#N)c(C#N)n2)C(OC(C)=O)C1OC(C)=O` (stereo not given), with 37.9%; and `C/C=C/C=C1/OC(C)=C(C(=O)OCC)C1=O`, with 7.95%; and `CCN(CC)CC#CCCCN(CC)CC`, with -29.3%.
In the case of `CCOC(=O)/C(C#N)=C(O)\C(=C\c1ccc(Cl)cc1)NC(=O)c1ccc(NC(C)=O)cc1`, the growth inhibition was 8.9%.
On the same count and under the same terms, next, `CCC1(C)N=C(N)Nc2nc3ccccc3n21` (stereo not given): -9.95%.
The same measure, in the same setting: then `CCNC(=O)c1csnn1`, with -6.55%; and `C[N+]1(CCC[N+]2(C)CCC3(CCCCC3)CC2)CCOCC1`, with 18.6%.
On the same count and under the same terms, next, `Cc1ccc2c(c1)CCC(=O)O2`: 11.4%; `Nc1nc(=O)n(CCCCCCc2ccccc2)cc1-c1ccc(Cl)c(Cl)c1`: -4.75%; `COc1ccc2c(c1)C1(C)CCC(=O)C(C)=C1CC2` (stereo not given): 17.9%.
As to `CCCCCCCCCCCCOC1OC(COC(C)=O)C(OC(C)=O)C(OC(C)=O)C1OC(C)=O` (stereo not given) (tested in a mixture with another compound), the growth inhibition was -7.9%.
Regarding `c1ccc(C(=C2CCC2)c2c3ccccc3cc3ccccc23)cc1`, the growth inhibition was -10.1%.
Regarding `COc1cccc(-c2nsc(=O)o2)c1`, the growth inhibition was 41.5%.
Still for that read-out and setting: next, `CC1C(c2ccccc2)OC(c2ccccc2)N1C` (stereo not given): 3.25%; `O=C(NO)Oc1cccc2ccccc12`: 9.7%; `c1ccc2c(c1)CSc1ccccc1-2`: 9.8%.
Consider `CN(C)N=Nc1ccccc1`, for which the growth inhibition is 38.2%.
On the same count and under the same terms, next, `Cc1cccc(-c2cccc(C)c2C)c1C`: -6.5%.
Same read-out and setting: then `COc1ccc(-c2coc3cc(O)cc(O)c3c2=O)cc1`, with 36.6%.
For the molecule `COc1cc(Nc2cnc3ccc(C(F)(F)F)cc3n2)cc(OC)c1OC`, the growth inhibition is -0.3%.
In the case of `O=C(O)c1[nH]ncc1[N+](=O)[O-]`, the growth inhibition was 24.1%.

The next assay is described as follows: NCI Yeast Anticancer Drug Screen. Data for the mec2-1 strain (AID 157). The conditions noted are these: S. cerevisiae mec2-1 strain, at 50.0 µM, active compounds read high. The essentials: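 Readout is yeast growth inhibition, normalised to vehicle-treated controls, in the mec2-1 strain exposed to compound.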
With `CC(C)C1OCC(CO)([N+](=O)[O-])CO1` (stereo not given), the growth inhibition was -18.4%.
Still for that read-out and setting: then `CSc1nc(C)c2c(n1)N(c1ccc(Cl)cc1)CC2`, with -32.5%; and `CCc1cccc(CC)c1NC(=O)/C=C/C(=O)O`, with 3.45%; and `CCn1c(S)c(N=NC(=S)c2ccc3ccccc3n2)c2ccccc21`, with 18.9%.
Turning to `O=C(O)CNC(=O)NC(Cc1ccccc1)C(=O)O` (stereo not given), the growth inhibition was 12.4%.
Still for that read-out and setting: next, `OC/C(I)=C(I)\C(I)=C(\I)CO`: 99.3% (active); `CC(=O)C(N)=NCc1ccccc1`: 2.7%.
With `Cc1cc2ccccc2nc1-c1ccncc1`, the growth inhibition was -3.15%.
For the molecule `CC(C)(C)C1=NC(S)NC(CCC(=O)Nc2ccccc2[N+](=O)[O-])=C1` (stereo not given), the growth inhibition was -8.85%.
Still for that read-out and setting: next, `COc1ccc2cc(C(=O)c3ccccc3)c(=O)oc2c1`: -20.9%; `CCCCCCC1=CCCC1=O`: -25.4%; `N#Cc1cccc(O)c1`: -10.7%.
As to `O=C(c1nc2ccccc2[nH]c1=O)C(O)c1ccccc1` (stereo not given), the growth inhibition is -23.6%.
Consider `O=c1[nH]c2cc([N+](=O)[O-])ccc2nc1/C(=N/Nc1ccccc1)C(O)c1ccco1` (stereo not given), for which the growth inhibition was -17.4%.
On the same count and under the same terms, next, `CSc1ccc(OC(=O)Nc2ccc(Cl)c(Cl)c2)cc1C`: 96.5% (active); `Cc1cc(O)c(C(C)C)cc1NC(=S)Nc1ccc(S(=O)(=O)c2ccc(NC(=S)Nc3cc(C(C)C)c(O)cc3C)cc2)cc1`: 20.1%; `CC1=C/C(=N\O)C(C(O)(C(F)(F)F)C(F)(F)F)C(C)(C)C1` (stereo not given): -39%.
Regarding `COc1cc2c(cc1OC)C(O)C(O)(CO)C(C(=O)O)C2c1cc(OC)c(OC)c(OC)c1` (stereo not given), the growth inhibition was -10.3%.
Same read-out and setting: then `O=C1SCC(O)=C1/C=N/Nc1nc2ccccc2o1`, with 6.45%; and `CC(=O)OCC1OC(n2nc(C#N)c(C#N)n2)C(OC(C)=O)C1OC(C)=O` (stereo not given), with -3%; and `C/C=C/C=C1/OC(C)=C(C(=O)OCC)C1=O`, with -15.6%.
Turning to `CCN(CC)CC#CCCCN(CC)CC`, the growth inhibition was -30.2%.
Still for that read-out and setting: then `CCOC(=O)/C(C#N)=C(O)\C(=C\c1ccc(Cl)cc1)NC(=O)c1ccc(NC(C)=O)cc1`, with -0.3%; and `CCC1(C)N=C(N)Nc2nc3ccccc3n21` (stereo not given), with 0.35%.
`CCNC(=O)c1csnn1`: the growth inhibition is -5.6%.
Take `C[N+]1(CCC[N+]2(C)CCC3(CCCCC3)CC2)CCOCC1`: the growth inhibition was -0.05%.
On the same count and under the same terms, then `Cc1ccc2c(c1)CCC(=O)O2`, with 0%; and `Nc1nc(=O)n(CCCCCCc2ccccc2)cc1-c1ccc(Cl)c(Cl)c1`, with -8.95%.
In the case of `COc1ccc2c(c1)C1(C)CCC(=O)C(C)=C1CC2` (stereo not given), the growth inhibition is -3.95%.
On the same count and under the same terms, next, `CCCCCCCCCCCCOC1OC(COC(C)=O)C(OC(C)=O)C(OC(C)=O)C1OC(C)=O` (stereo not given) (tested in a mixture with another compound): -15.4%.
In the case of `c1ccc(C(=C2CCC2)c2c3ccccc3cc3ccccc23)cc1`, the growth inhibition is 9.4%.
The same measure, in the same setting: next, `COc1cccc(-c2nsc(=O)o2)c1`: 23.1%; `CC1C(c2ccccc2)OC(c2ccccc2)N1C` (stereo not given): -6.55%.
`O=C(NO)Oc1cccc2ccccc12`: the growth inhibition was 0.55%.
Same read-out and setting: then `c1ccc2c(c1)CSc1ccccc1-2`, with -8.9%.
Same read-out and setting: then `CN(C)N=Nc1ccccc1`, with -14.2%; and `Cc1cccc(-c2cccc(C)c2C)c1C`, with 4.75%; and `COc1ccc(-c2coc3cc(O)cc(O)c3c2=O)cc1`, with 22.6%.
Take `COc1cc(Nc2cnc3ccc(C(F)(F)F)cc3n2)cc(OC)c1OC`: the growth inhibition is 4.9%.
The same measure, in the same setting: then `O=C(O)c1[nH]ncc1[N+](=O)[O-]`, with -4.85%.
